Reference: PubChem BioAssay AID686978 (National Center for Advancing Translational Sciences (NCATS), 2013)
Among all 420,000 compounds or so, about 64,000 (15%) were called active. Roughly 27% stayed inconclusive and do not appear here. The call rests on the fitted dose curve; in most records, active means well fitted inhibition curve with a large enough effect; inconclusive means small, poorly fitted or top-dose-only effect; inactive means flat fitted curve, though single readings scatter. A selection follows. Entries that show only a call come without a potency.

Test: qHTS for Inhibitors of human tyrosyl-DNA phosphodiesterase 1 (TDP1): qHTS in cells in absence of CPT; further: nearly all actives have a fitted effect of over 55% in size
Conditions: DT40 Tdp1-/- hTDP1 cells, no CPT, ATP luminescence, 48 h; activity change, negative = growth inhibition: at 46.2 µM (top of the series)
Procedure, shortened: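 DT40 Tdp1-/-;hTDP1 cells, no CPT (DMSO vehicle only), 400 cells/well; compounds pin-transferred; ≥48 hr, 37 °C; CellTiter-Glo 30 min RT dark, luminescence read.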
Potency means the concentration at half of the fitted maximal effect.

Compound | Potency
Cc1ccc(C(=O)NCC(=O)O)cc1S(=O)(=O)N1CCCCC1 | inactive
Cc1csc2nc(COC(=O)c3ccc(NC(=O)COc4ccccc4F)cc3)cc(=O)n12 | 18.4 µM (active)
Cc1ccc(C)c(N2C(=O)CS/C2=N\NC(=O)c2ccccc2Cl)c1 | inactive
O=C(NNC(=O)c1csc(-c2cccnc2)n1)Nc1ccc(Cl)cc1 | inactive
O=C(O)c1ccccc1-c1ccccc1C(=O)Nc1cccc2ccccc12 | inactive
O=C(NCCOc1ccccc1Cl)C(=O)Nc1ccccc1 | 18.4 µM (active)
CCOc1ccc(C(=O)Nc2cccc(SC)c2)cc1 | 9.2 µM (active)
NS(=O)(=O)c1ccc(CNC(=O)c2cccc(S(=O)(=O)N3CCc4ccccc43)c2)cc1 | 9.2 µM (active)
COC(=O)CNC(=O)c1ccc(OC2CCN(C(=O)C3CC3)CC2)cc1 | inactive
CCOC(=O)/C(N=Nc1cc(C(=O)O)cc(C(=O)O)c1)=C(\O)CCl | inactive
CCCCN1C(N)=NC[C@@H]1Cc1ccccc1 | 14.6 µM (active)
COc1ccc2c(c1)c1nc3n(c(=O)c1n2CC(=O)Nc1ccccc1)CCS3 | inactive
COc1ccc(/C=C(\NC(=O)c2ccc(OCC(C)C)cc2)C(=O)OCc2ccco2)cc1 | 16.4 µM (active)
Cc1ccc(CNC(=O)Cc2cn(C)c3ccccc23)cc1 | inactive
CN(C)c1ccc(NC(=O)CSc2n[nH]c(-c3ccco3)n2)cc1 | inactive
CCNC(=O)N1c2ccccc2Sc2ccccc21 | inactive
COc1ccc2c(CC(=O)N3CCc4cc(OC)c(OC)cc4C3)coc2c1 | inactive
COc1ccccc1CNC(=O)Cn1nc(C)c2nn(-c3ccc(Cl)cc3)c(C)c2c1=O | 23.1 µM (active)
COC(=O)c1cc(NC(=O)c2nn(C)c(=O)c3ccccc23)cc(C(=O)OC)c1 | 6.51 µM (active)
CCc1ccc(NS(=O)(=O)c2ccc3[nH]cc(C(=O)NCCc4cccc(C)c4)c(=O)c3c2)cc1 | inactive
CCCCNC(=O)C1CCC(CNS(=O)(=O)c2ccc(NC(C)=O)cc2)CC1 (stereo unspecified) | inactive
COC(=O)c1sc(N)c(C(=O)OC)c1COC(=O)CNS(=O)(=O)c1ccc(C)cc1 | inactive

Compound | Potency
O=C(OCCOCn1cc(Br)c(=O)[nH]c1=O)c1ccccc1 | inactive
CCCS(=O)(=O)Nc1ccc(-c2cn3c(n2)SCC3)cc1 | inactive
COc1ccccc1-c1nc(SC)n[nH]1 | inactive
Cc1ccc2nc(/C(C#N)=C/c3ccccc3F)[nH]c2c1 | 18.4 µM (active)
CSc1ccc(S(=O)(=O)N2CCC(C(=O)NCCc3ccccc3)CC2)cc1 | inactive
O=C(Nc1ccc(N2CCN(C(=O)c3cccs3)CC2)cc1)c1cccnc1Cl | inactive
CCN(CC)c1nc(C#N)nc(OC)n1 | inactive
C=CCN1C(=O)C2(OCCCO2)c2cccc(Cl)c21 | inactive
COC(=O)c1cc(C(=O)N(Cc2ccccc2)c2ccccn2)cc([N+](=O)[O-])c1 | inactive
CCOc1ccc(NC(=O)CN(C)C(=O)CSc2ccccc2)cc1OCC | inactive
CCCNS(=O)(=O)c1ccc(CCC(=O)NCc2cccnc2)cc1 | inactive
COc1ccc(C2NC(=O)C(=O)/C2=C(\O)c2ccc(Cl)cc2)cc1OC (stereo unspecified) | inactive
CC(C)(C)C1CCC(C(=O)NCC(c2cccs2)N2CCOCC2)CC1 (stereo unspecified) | 8.2 µM (active)
O=[N+]([O-])c1ccc(NS(=O)(=O)c2ccccc2)c(Cl)c1 | 20.6 µM (active)
CC(C)NC(=O)C(c1ccc(F)cc1)N(C(=O)CCC(=O)Nc1ccccn1)c1ccccc1F (stereo unspecified) | inactive
Cc1ccc(NCc2n[nH]c(=S)n2-c2ccccc2)cc1Cl | inactive
COCc1c(C(=O)OCC(=O)Nc2ccc(OC(F)F)cc2)oc2ccccc12 | inactive
COc1ccccc1N1CCN(c2nc(C)cc(=O)[nH]2)CC1 | inactive
CCOC(=O)Cc1ncccc1C(=O)Nc1ccc(OC(F)(F)F)cc1 | 14.6 µM (active)
Cc1ccc(Cn2cc(C(=O)NN)c(=O)c3ccc(F)cc32)cc1 | inactive
CC1C(=O)Nc2ccccc2N1C(=O)c1c(F)cccc1F (stereo unspecified) | inactive
C=CCn1c(CNS(=O)(=O)c2ccc(Br)cc2)nnc1SC | inactive

Compound | Potency
O=C(NNC(=O)c1ccc(Cl)cc1Cl)c1cccs1 | inactive
CCc1c(C)nc(N)n2c(SCC(=O)NC3CCCCC3)nnc12 | inactive
CCOc1ccc(OCc2ccc(C(=O)N(C)c3ccccc3)o2)cc1 | 14.6 µM (active)
COC(=O)Cn1c(=NC(=O)CSCC(=O)Nc2cc(C)on2)sc2ccccc21 | inactive
COc1ccc(S(=O)(=O)N2CCN(CC(=O)NCC3(N4CCOCC4)CCCCC3)CC2)cc1 | inactive
O=C(NNC1=NCCC1)c1cccc(S(=O)(=O)N2CCCCC2)c1 | inactive
CN(Cc1ccc(CNC[C@H]2O[C@@H](n3cnc4c(N)ncnc43)[C@H](O)[C@@H]2O)o1)S(C)(=O)=O | inactive
CCOc1ccc(NC(=O)CSc2ncnc3c2sc2ccccc23)cc1 | inactive
COCCOCCn1cnc2ccccc21 | inactive
CC1CC(C)CN(C(=O)CSc2nnc(CSc3ncccn3)n2C)C1 (stereo unspecified) | inactive
N#Cc1ccc(C(=O)OCC(=O)NC(=O)NC2CCCCC2)cc1 | inactive
Cc1ccc(/C=N/NC(=O)Cn2nc(C)c(Br)c2C)o1 | inactive
O=C(NCCc1ccccn1)c1cc(-c2ccc(Cl)cc2)nc2ccccc12 | 18.4 µM (active)
CCN(CC)c1ccc(NC(=O)CN2CCN(c3ccccn3)CC2)cc1 | inactive
CCOC(=O)c1cn(Cc2cccc(C)c2)nn1 | inactive
Cc1cccc(C=CC(=O)c2ccc(Cl)cc2)c1 | 13 µM (active)
O=C(NCCCN1CCOCC1)c1cn(-c2ccccc2)nc1-c1ccc(F)cc1 | inactive
COc1cc(Cl)c(C)cc1NC(=O)[C@@H]1CCCN1C(=O)c1cccs1 | inactive
CC(=O)Nc1ccc(NS(=O)(=O)c2cc(C)sc2C)cc1 | inactive
CC(C(=O)NC1CCCC1)N(c1ccc(Oc2ccccc2)cc1)S(C)(=O)=O (stereo unspecified) | inactive
O=C(N/N=C/c1ccc(OCC2COCCO2)cc1)c1ccc(Br)cc1 (stereo unspecified) | 18.4 µM (active)
CC(=O)NS(=O)(=O)c1ccc(NC(=S)NC(=O)C(C)(C)C)cc1 | inactive

Compound | Potency
Cc1ccc(-n2c(CNc3ccc(F)cc3)nnc2SCC(=O)N2CCOCC2)cc1 | inactive
OC(COc1ccc(CN2CCSCC2)cc1)CN1CCCCC1 (stereo unspecified) | inactive
O=C(CSc1nnc2n1CCCN2)c1ccccc1 | inactive
O=C(CSc1ncnc2sccc12)NC1CCS(=O)(=O)C1 (stereo unspecified) | inactive
CN(C)c1ccc(/C=C/c2c3ccccc3nc3ccccc23)cc1 | 12.6 µM (active)
Oc1ccc(Cl)c2c1CCC2 | inactive
CCc1cccc(OC2OC(CO)C(O)C(O)C2NC(C)=O)c1 (stereo unspecified) | inactive
CC(C)(C)OC(=O)N1CCC(NC(=O)c2[nH]cnc2C(=O)N[C@@H](Cc2ccccc2)C(=O)OCc2ccccc2)CC1 | 13 µM (active)
CCn1cc(CN2CCC(C(=O)Nc3cccc(-c4cccc(Cl)c4)c3)CC2)c(C)n1 | 4.61 µM (active)
COc1ccc(N(C(=O)CNC(=O)c2ccco2)C(C(=O)NCC2CCCO2)c2ccccc2)cc1Cl (stereo unspecified) | inactive
C[C@H]1CN([C@@H](C)CO)C(=O)c2cc(-c3ccccc3F)cnc2O[C@H]1CN(C)C(=O)C1CCOCC1 | inactive
Nc1nonc1-c1noc(-c2ccc(Br)o2)n1 | inactive
COc1ccc(-c2cn[nH]c2-c2ccc(OC)cc2)cc1 | inactive
Cc1cc(N)n(-c2ccc(S(=O)(=O)N3CCCC3)cc2[N+](=O)[O-])n1 | inactive
CCCCN(CC)CCCNC(=O)c1ccc(CSc2nc3ccncc3[nH]2)cc1 | inactive
O=c1cc(COc2cccc(C(F)(F)F)c2)nc2sc3c(n12)CCCC3 | inactive
COC(=O)Nc1ccc(S(=O)(=O)N2CCN(CCN3C(=O)C4C5C=CC(C5)C4C3=O)CC2)cc1 (stereo unspecified) | inactive
Cc1cc(N2CCN(c3cccc(C(F)(F)F)c3)CC2)n2nc(-c3ccccc3)nc2n1 | inactive
Cc1cc(C)c(OCC(=O)N(Cc2cccs2)C2CCS(=O)(=O)C2)c(C)c1 (stereo unspecified) | inactive
COc1ccc(/C=N/NS(=O)(=O)c2ccc(NC(C)=O)cc2)cc1 | inactive
CC/C(O)=C1\C(=O)CC(C)(C)CC1=NCCc1nc2ccccc2[nH]1 | 20.6 µM (active)
COc1cc(C)c(CN2CCc3nnc(C(C)NC(=O)c4cccnc4)n3CC2)cc1C (stereo unspecified) | inactive

Compound | Potency
Cn1nc(C(F)(F)F)c2cc(NC(=O)OCC(C)(C)C)sc21 | inactive
O=C(CN1C(=O)NC2(CCOc3ccccc32)C1=O)NCc1ccc(F)cc1 (stereo unspecified) | inactive
Cc1cccc(-c2nnc(SCC(=O)O)n2Cc2ccccc2)c1 | inactive
CN1CCN(S(=O)(=O)c2cccc(C(=O)Nc3sccc3C#N)c2)CC1 | inactive
O=C(Nc1cccc(S(=O)(=O)Nc2ccc(Cl)cc2)c1)c1ccc2c(c1)OCCO2 | 10.3 µM (active)
CC1CC(C)CN(CCCNC(=O)c2csc3c2CCCCC3)C1 (stereo unspecified) | inactive
O=C(OCCN=C1NS(=O)(=O)c2ccccc21)c1cccc([N+](=O)[O-])c1 | inactive
COC(=O)C1=C(C)Nc2ncnn2C1c1ccco1 (stereo unspecified) | inactive
CC(C)(C)NC(=O)NC(=O)COC(=O)Cc1c(F)cccc1Cl | inactive
Cc1cc(C)n(-c2nnc(N3CCN(c4ccccc4)CC3)nn2)n1 | inactive
O=C(COc1ccc(S(=O)(=O)NCc2ccccc2)cc1)N1CCOCC1 | inactive
Cc1ccc(NC(=O)c2oc3ccccc3c2C)c([N+](=O)[O-])c1 | inactive
CCOC(=O)Nc1ccc2c(c1)N(C(=O)CCN1CCN(CCO)CC1)c1ccccc1CC2 | inactive
O=C(NCc1ccccc1Cl)c1csc([C@@H]2O[C@H](CO)[C@@H](O)[C@H]2O)n1 | inactive
CCCCC(=O)Nc1nnc(S(=O)(=O)N(C)Cc2ccco2)s1 | inactive
Cc1ccc(S(=O)(=O)CCC(=O)Nc2nnc(CC(C)C)s2)cc1 | 16.4 µM (active)
CCc1ccc(C(=O)NC(=S)Nc2ccccc2N2CCOCC2)cc1 | inactive
Cc1ccccc1CSc1nnc(-c2cccnc2)n1N | inactive
